Experimental data published in PubChem BioAssay (NCI).
Several values for one entry are separate records, joined by “and”; a condition that tells them apart may be missing. Equal values may be shown once. About 83,000 compounds went through this panel and 20% of them were active in at least one assay; those are over-represented in the sample as a whole.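 In brief: 96-well plates, 48 h treatment, single concentration, percent growth endpoint.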 Activity calls are given as the source filed them. Where a SMILES comes first, the peptide text is derived from it.

Each compound was assayed on CAKI-1 renal (assay: NCI-60 one-dose screen, 48 h (100 = growth as untreated, 0 = no growth, -100 = all killed)). Conditions: 10 µM unless noted.
Description: Growth inhibition of the CAKI-1 human tumor cell line is measured as a screen for anti-cancer activity. Cells are grown in 96 well plates and exposed to the test compound for 48 hours. Compounds are tested at a single concentration, which is 10^-5 M for most compounds. The reported endpoint is percent growth (GI% or GIPRCNT), where numbers from 0 - 100% represent growth inhibition, and numbers from -100% - 0 represent cell death. For example, a value of 40 represents 60% growth inhibition. A value of 0 means no net growth occurred over the course of the experiment. A value of -40 indicates 40% of cells at the beginning of the experiment died by the end of the experiment. A value of -100 means all cells are dead at the end of the experiment.
NCI-60 Human Tumor Cell Lines Screen was performed using the standard one-dose NCI protocol, which is described in more detail at https://dtp.cancer.gov/discovery_development/nci-60/default.htm.
Compounds with GIPRCNT values below 10 were considered active. Activity score was based on GIPRCNT using the following formula: […]
Score is 0 for GIPRCNT values of 100 or above, 50 for GIPRCNT values of 0, and 100 for GIPRCNT values of -100.
`O=C1OC(C(O)C(O)CO)C(O)=C1O` (stereo not given) was tested, and the growth was 104% (inactive) and 102% (inactive).
`c1ccc2c(c1)OC1OC2Oc2ccccc21` was tested, and the growth was 113% (inactive).
For `OC1COC(OCc2ccccc2)C(O)C1O` (stereo not given), the growth was 105% (inactive).
With `CC[C@H](CC[C@@H](C)[C@H]1CC[C@H]2[C@@H]3CC=C4C[C@@H](O)CC[C@]4(C)[C@H]3CC[C@]12C)C(C)C` the growth was 93.2% (inactive) and 90% (inactive).
For `CCc1cc(C)cc(O)c1`, the growth was 108% (inactive).
In the case of `CCCCCCCCCCCCCCCCC(C(=O)O)C(O)(CC(=O)O)C(=O)O` (stereo not given), the growth was 103% (inactive) and 74.9% (inactive).
With `Cn1cnc([N+](=O)[O-])c1Sc1ncn[nH]1` the growth was 68.4% (inactive).
For `CCCCOC(=O)/C=C\C(=O)NC(N)=O`, the growth was -58% (active).
With `CN(C)c1ccc(/C=C\C(=O)c2ccccc2)cc1` the growth was 86.9% (inactive) and 93.8% (inactive).
`CC(C)C(C)(C)c1ccc(O)cc1` was tested, and the growth was 96.4% (inactive).
In the case of `O=C(O)CCCl`, the growth was 102% (inactive).
`CC(=O)Nc1ccc(S(N)(=O)=O)cc1` was tested, and the growth was 108% (inactive) and 93.2% (inactive).
With `O=c1n(CC2CO2)c(=O)n(CC2CO2)c(=O)n1CC1CO1` (stereo not given) the growth was -7.84% (active).
In the case of `O=C1C=C(Nc2ccccc2)c2ccccc2C1=O`, the growth was 55.9% (inactive) and 98.1% (inactive).
In the case of `Cc1cc(-c2ccc(N=Nc3ccc4c(S(=O)(=O)O)cc(S(=O)(=O)O)c(N)c4c3O)c(C)c2)ccc1N=Nc1ccc2c(S(=O)(=O)O)cc(S(=O)(=O)O)c(N)c2c1O`, the growth was 86.9% (inactive).
For `OCCN1CCCCCCC1`, the growth was 93.2% (inactive).
For `Cc1cc2ccccc2cn1`, the growth was 100% (inactive) and 67.8% (inactive).
For `CCN(CCNS(C)(=O)=O)c1ccc(N)c(C)c1`, the growth was 39.4% (inactive) and 73.2% (inactive).
`OCC1OC(O)C(O)C(O)C1O` (stereo not given) was tested, and the growth was 89% (inactive).
With `COc1cc(C(O)C2C(=O)OCC2C2(c3ccc4c(c3)OCO4)SCCCS2)cc(OC)c1OC` (stereo not given) the growth was 93.8% (inactive).
For `CN1CNC(=O)NC1`, the growth was 98.5% (inactive) and 106% (inactive).
With `NC(Cc1ccccc1)C(=O)NC(Cc1ccccc1)C(=O)O` (stereo not drawn) (H-Phe-Phe-OH; configuration not given here) the growth was 106% (inactive) and 97.1% (inactive).
`c1ccc(CNCCNCc2ccccc2)cc1` was tested, and the growth was 98.5% (inactive).
In the case of `COc1ccc(Nc2ccc3ccccc3c2)cc1`, the growth was 52.3% (inactive).
In the case of `O=C(/C=C/c1ccccc1)c1ccccc1`, the growth was 99.2% (inactive).
For `O=C(O)/C=C\C(=O)Nc1cccc2ccccc12`, the growth was 89.4% (inactive) and 98.7% (inactive).
In the case of `Cl`, the growth was 95.6% (inactive).
In the case of `O=CN1CCCCC1`, the growth was 96.9% (inactive).
In the case of `NC(Cc1c[nH]c2ccccc12)C(=O)O` (stereo not given), the growth was 85% (inactive).
`C/C(=C\c1ccccc1)c1ccccn1` was tested, and the growth was 102% (inactive).
With `CN(C)CC1CCCCCC(CN(C)C)C1=O` (stereo not given) the growth was -48.5% (active).
For `C#CCOC(=O)Nc1ccccc1`, the growth was 98% (inactive).
`O=C1CSC2=NCCN12` was tested, and the growth was 95.6% (inactive).
In the case of `Cc1cc(-c2cc(C)c(O)c(C)c2)cc(C)c1O`, the growth was 59.4% (inactive).
For `Oc1ccc(Cc2ccccc2Cl)c(O)c1`, the growth was 91% (inactive).
For `COc1ccc(C(=O)CC(c2ccccc2)C(C#N)c2ccccc2)cc1` (stereo not given), the growth was 74.2% (inactive).
`Nc1ncnc2c1ncn2C1OC(COP(=O)(O)O)C(O)C1O` (stereo not given) was tested, and the growth was 106% (inactive).
`Cc1ccc(S(=O)(=O)c2ccccc2)cc1` was tested, and the growth was 25.4% (inactive).
In the case of `O=C1c2c(O)ccc(O)c2C(=O)c2c(NCCNCCO)ccc(NCCNCCO)c21`, the growth was -17.2% (active) and -31% (active).
For `NC1CCC(C(=O)O)CC1` (stereo not given), the growth was 96.7% (inactive) and 90.7% (inactive).
